PLK1 PBD block = qHTS for Inhibitors of PLK1-PDB (polo-like kinase 1 - polo-box domain): Primary Screen. hit rate 2.8% among 360,000. Potency, µM, without a hit: max response, negative = inhibition, usual class: inhibitors. Plk1 PBD binding of FITC phosphopeptide, fluorescence polarization. Serine/threonine-protein kinase PLK1 (Homo sapiens), P53350; note: potency is the fitted concentration of half-maximal effect; series mostly up to about 57 µM; % is set by controls: 0 for no effect and ±100 for the full control effect; nearly all actives have a fitted effect of over 65% in size
BAZ2B inh = qHTS Assay for Inhibitors of BAZ2B. AlphaScreen BAZ2B-H3K14Ac peptide displacement. hit rate 4.4% among 360,000. Bromodomain adjacent to zinc finger domain protein 2B (Homo sapiens), Q9UIF8. Potency, µM (series often up to 114 µM), for inactives: top-dose activity change, negative = inhibition, actives largely listed as inhibitors; note: potency is the fitted concentration of half-maximal effect; % is set by controls: 0 for no effect and ±100 for the full control effect; nearly all actives have a fitted effect of over 60% in size
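Complex of BAZ2B and biotin-H3K14Ac (50 nM apiece) forms over 30 min at RT, then faces library compounds up to 110 uM for another 30 min; AlphaScreen beads added, 20 min dark incubation, luminescence read.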
PI5P4K alpha inh = qHTS for Inhibitors of phosphatidylinositol 5-phosphate 4-kinase (PI5P4K). PI5P4Kalpha enzyme, ADP-Glo luminescence, 60 min; active compounds read low. Phosphatidylinositol 5-phosphate 4-kinase type-2 alpha (Homo sapiens), P48426. hit rate 1.2% among 330,000. max response, %; active = max response of -50% or lower; inconclusive = between -30% and -50%; inactive = -30% or higher; note: value at the top dose of about 77 µM; % is set by controls: 0 for no effect and ±100 for the full control effect
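ADP-Glo luminescence end-point after a 60 min room-temperature kinase reaction. PI5P4Kalpha and substrate in HEPES pH 7.4 buffer with EGTA, 0.1% CHAPS and 5% DMSO; ATP at 5 microM final.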
JMJD2A Tudor = qHTS Assay for Inhibitors of JMJD2A-Tudor Domain; Potency, µM (top dose mostly 114 µM), without a hit: at the top dose activity change, negative = inhibition, actives largely listed as inhibitors; hit rate 4.4% among 390,000; Lysine-specific demethylase 4A (Homo sapiens), O75164; AlphaScreen JMJD2A-Tudor / H3K4me3 peptide binding; AID 504339, 2011; note: potency is the fitted concentration of half-maximal effect; % is set by controls: 0 for no effect and ±100 for the full control effect; nearly all actives have a fitted effect of over 50% in size
HP1b chromo inh = HTS for Inhibitors of HP1-beta Chromodomain Interactions with Methylated Histone Tails; Chromobox protein homolog 1 (Homo sapiens), P83916; AlphaScreen HP1-beta / biotin-H3K9me3 peptide binding; hit rate 0.56% among 390,000; Potency, µM (titrated, usually from 114 µM), for inactives: top-dose activity change, negative = inhibition, most hits filed as inhibitors; note: potency is the fitted concentration of half-maximal effect; nearly all actives have a fitted effect of over 70% in size
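HP1-beta protein (50 nM final) preincubated 30 min at room temperature with biotinylated H3(1-18)K9me3 peptide (50 nM) in PBS pH 7.4, 0.01% Tween-20, then compound added for 30 min. AlphaScreen streptavidin donor/nickel chelate acceptor beads (10 ug/mL final), 30 min dark, luminescence read.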
G9a inh = qHTS Assay for Inhibitors of Histone Lysine Methyltransferase G9a. G9a H3K9 monomethylation, AlphaScreen, 2 h. Potency, µM (doses to about 102 µM), inactives show top-dose activity, negative = inhibition, hits mostly inhibitors. hit rate 8.8% among 350,000. AID 504332, 2011; note: potency is the fitted concentration of half-maximal effect; % is set by controls: 0 for no effect and ±100 for the full control effect; nearly all actives have a fitted effect of over 75% in size
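Compounds were preincubated with 20 nM G9a for 15 min, after which biotinylated H3K9 peptide (500 nM) and SAM (20 uM) started a 2 h room-temperature reaction. Monomethylated product was quantified by antibody-based AlphaScreen chemiluminescence.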
The depositor's hits bear a star; [ ] = remark or other dose. Compounds with a hit are over-represented: about 12% of the library has one in this group of screens. Unless noted, calls come from the whole dose curve; as a rule, active = well fitted curve in the direction sought with a large enough effect; inconclusive = small, poorly fitted or top-dose-only effect, or another doubt; inactive = no such curve, though single readings can be large; an effect the other way counts as inactive or inconclusive.

CCn1c(SCC(=O)c2cc(OC)ccc2OC)nc2c1c(=O)n(C)c(=O)n2C was read as BAZ2B inh 0% and G9a inh 3%[12.7 µM].
For O=C(CCS(=O)(=O)c1ccc(Br)cc1)Nc1ccc2c(c1)OCO2 the results were PLK1 PBD block inconclusive, BAZ2B inh 50µM*, JMJD2A Tudor 50µM*, HP1b chromo inh inconclusive and G9a inh inconclusive.
O=C(CNC(=O)c1ccco1)OCC(=O)c1ccc([N+](=O)[O-])cc1 was read as PLK1 PBD block inconclusive, BAZ2B inh 3%, PI5P4K alpha inh -11, JMJD2A Tudor -32%, HP1b chromo inh 9% and G9a inh 25µM*.
Screening CCCn1nnnc1NCc1cccc(OC)c1OC returned PLK1 PBD block inconclusive, BAZ2B inh -5%, PI5P4K alpha inh 2, JMJD2A Tudor 11%[57.1 µM], HP1b chromo inh 6% and G9a inh inconclusive.
`CCc1nnc2n1N=C(c1ccc(Cl)cc1)CS2` gave PLK1 PBD block -11%, BAZ2B inh 0%, PI5P4K alpha inh -2, JMJD2A Tudor -17%, HP1b chromo inh 33% and G9a inh -1%.
For CCOC(=O)c1ccc(NC(=S)N(CCN2CCCCCC2)Cc2ccco2)cc1 the results were PLK1 PBD block -15%, BAZ2B inh -17%, PI5P4K alpha inh -13, JMJD2A Tudor inconclusive, HP1b chromo inh 7% and G9a inh 32µM*.
Screening CC(c1ccco1)N(C(=O)c1ccccc1NS(=O)(=O)c1cc([N+](=O)[O-])ccc1Cl)c1ccccn1 (configuration not stated) returned PLK1 PBD block -13%, BAZ2B inh 79µM*, PI5P4K alpha inh -3, JMJD2A Tudor 25µM*, HP1b chromo inh -12% and G9a inh 4µM*.
Screening Cc1ccc(NC(=O)[C@H](CC(C)C)NC(=O)[C@@H]2Cc3ccccc3CN2)cc1 returned PLK1 PBD block -5%, BAZ2B inh inconclusive, PI5P4K alpha inh 5, JMJD2A Tudor -24%, HP1b chromo inh 15% and G9a inh 32µM*.
COc1ccccc1CNC(=O)C1CCCN(S(=O)(=O)c2ccc3c(c2)CCCN3C(C)=O)C1 (configuration not stated) was read as BAZ2B inh -2%, JMJD2A Tudor -11%, HP1b chromo inh 9%[57 µM] and G9a inh -2%[59 µM].
C[C@@H](NC(=O)[C@@H]1Cc2ccccc2CN1)C(=O)NCc1ccco1 was read as PLK1 PBD block -10%, BAZ2B inh inconclusive, PI5P4K alpha inh 4, JMJD2A Tudor -21%, HP1b chromo inh 20% and G9a inh 50µM*.
For O=[N+]([O-])c1ccccc1/C=C/c1ccc2ccccc2n1 the results were PLK1 PBD block 27µM*, BAZ2B inh inconclusive, PI5P4K alpha inh -2, JMJD2A Tudor 40µM* and HP1b chromo inh -12%.
Screening CC(C)[C@H](NC(=O)c1ccco1)C(=O)N(C)Cc1ccc(C(F)(F)F)cc1 returned PLK1 PBD block 5%, BAZ2B inh 5%, PI5P4K alpha inh 0, JMJD2A Tudor -6%, HP1b chromo inh 23% and G9a inh 3%[59 µM].
Cc1ccc(NC2=C(C(=O)c3ccccc3)N(C)S(=O)(=O)c3ccccc32)cc1 was read as PLK1 PBD block -4%, BAZ2B inh 25µM*, PI5P4K alpha inh -5, JMJD2A Tudor inconclusive, HP1b chromo inh inconclusive and G9a inh 23%[0.501 µM].
For COc1ccc(NC(=O)CNc2cc(S(=O)(=O)N3CCOCC3)ccc2NCC2CCCO2)cc1 (configuration not stated) the results were PLK1 PBD block -16%, PI5P4K alpha inh -9, JMJD2A Tudor -33%, HP1b chromo inh 21% and G9a inh 6.3µM*.
For CN(C)c1ccc(O)c2c1C[C@@H]1C[C@H]3C(N(C)C)C(=O)C(C(N)=O)=C(O)[C@@]3(O)C(=O)C1=C2O (some centres not stated) the results were G9a inh -51%[2.33 µM].
Screening N#CC1=C(N)N(c2ccc(Br)cc2)C2=C(C(=O)CCC2)C1c1cccnc1 (configuration not stated) returned PLK1 PBD block -14%, BAZ2B inh -38%, JMJD2A Tudor -21%, HP1b chromo inh 43% and G9a inh 11µM*.
`Cc1ccn2c(Nc3ccc4c(c3)OCO4)c(-c3ccc(C)o3)nc2c1` gave BAZ2B inh -35%, JMJD2A Tudor inconclusive, HP1b chromo inh 18% and G9a inh 16µM*.
CCOc1ccc(OCCC(=O)OCC(=O)N2CCN(c3ccc(OC)cc3)CC2)cc1 was read as PLK1 PBD block 3%, BAZ2B inh 3%, PI5P4K alpha inh 5, JMJD2A Tudor 5%, HP1b chromo inh 15% and G9a inh -44%.
CCN(CC)CCOC(c1ccccc1)c1ccc(C)cc1 (configuration not stated) was read as PLK1 PBD block -14%, BAZ2B inh -9%, PI5P4K alpha inh -4, JMJD2A Tudor -8%, HP1b chromo inh 13% and G9a inh -34%[59 µM].
Screening COCCCN1C(=O)C(=O)/C(=C(/O)c2ccc(S(=O)(=O)N3CCCCC3)cc2)C1c1ccc(F)cc1 (configuration not stated) returned PLK1 PBD block -8%, BAZ2B inh inconclusive, PI5P4K alpha inh 3, JMJD2A Tudor -30%, HP1b chromo inh 3% and G9a inh 6%[0.0925 µM].
For CCOC(=O)c1ccc(N2C(=O)C3C(C2=O)C(C(=O)c2ccc(Cl)cc2)N2CCCC32)cc1 (configuration not stated) the results were PLK1 PBD block -4%, BAZ2B inh 50µM*, PI5P4K alpha inh -23, JMJD2A Tudor -33%, HP1b chromo inh 32% and G9a inh inconclusive.
O=C(Nn1cc(C(=O)Nc2ccccc2F)c2ccccc2c1=O)c1cnccn1 was read as PLK1 PBD block 3%, BAZ2B inh 28µM*, PI5P4K alpha inh 3, JMJD2A Tudor 28µM*, HP1b chromo inh 23% and G9a inh -18%.
O=C1CN(C(=O)c2ccc(S(=O)(=O)N3CCCCC3)cc2)C(c2ccc(F)cc2)c2cc(Cl)ccc2N1 (configuration not stated) was read as BAZ2B inh -3%, JMJD2A Tudor -11%, HP1b chromo inh 26% and G9a inh -9%[59 µM].
For Brc1ccc(-c2csc(/N=C/N3CCOCC3)n2)cc1 the results were PLK1 PBD block -3%, BAZ2B inh -39%, PI5P4K alpha inh 16, JMJD2A Tudor -19%, HP1b chromo inh 3% and G9a inh 50µM*.
Screening CC1CCN(CCCn2c(=S)[nH]c3c(sc4ccccc43)c2=O)CC1 returned PLK1 PBD block -8%, BAZ2B inh -25%, PI5P4K alpha inh -14, JMJD2A Tudor inconclusive, HP1b chromo inh 1% and G9a inh 8.9µM*.
Screening C[C@@H]1C(=O)N(S(=O)(=O)c2ccc([N+](=O)[O-])cc2)[C@H]1c1ccccc1 returned JMJD2A Tudor -19% and HP1b chromo inh 17%.

Screening results (PubChem)
